G9a inh = qHTS Assay for Inhibitors of Histone Lysine Methyltransferase G9a; Histone-lysine N-methyltransferase EHMT2 (Homo sapiens), Q96KQ7; G9a H3K9 monomethylation, AlphaScreen, 2 h; Potency, µM (series often up to 102 µM), usual class: inhibitors; hit rate 8.8% among 350,000; AID 504332, 2011; note: nearly all actives have a fitted effect of over 75% in size
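Enzyme 20 nM + cpd, 15 min RT; add b-H3K9 pep 500 nM / SAM 20 uM; 2 h RT; anti-H3K9me1 Ab 0.5 ug/mL + SA donor / anti-rabbit acceptor beads 20 ug/mL each, 10 min; AlphaScreen read.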
Mm-Cpn inhibitor = Inhibitors of TCP-1 ring complex (TRiC) of Methanococcus maripaludis (MmCpn): qHTS; hit rate 0.031% among 330,000; Potency, µM (titrated, usually from 76.9 µM), most hits filed as inhibitors; purified Mm-Cpn ATPase, ADP Transcreener TR-FRET; AID 504842, 2011; note: nearly all actives have a fitted effect of over 80% in size
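Compound-treated chaperonin, 25 nM final, turns over 10 uM ATP at 37°C for 30 min following a 10 min preincubation; ADP generated competes with ADP-d2 for Eu-cryptate antibody, lowering FRET.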
VDR inhibitor = Inhibitors of the vitamin D receptor (VDR): qHTS. hit rate 0.93% among 400,000. VDR-SRC2-3 peptide fluorescence polarization, 2 h. AID 504847, 2011. Potency, µM, hits mostly inhibitors
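Measured by FP: displacement of SRC2-3 coactivator peptide from VDR by library compounds, following a two-hour ambient incubation.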
Sfp inh = qHTS Assay for Inhibitors of Bacillus subtilis Sfp phosphopantetheinyl transferase (PPTase) | 4'-phosphopantetheinyl transferase ffp (Bacillus subtilis), Q9F4F7 | Biochemical Sfp PPTase activity, qHTS | Potency, µM, usual class: inhibitors | hit rate 3.5% among 310,000;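 note: the enzyme is Sfp with the accession as filed and its product quenches rhodamine fluorescence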
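Buffer: 50 mM Hepes-Na pH 7.6, 10 mM MgCl2, 0.01% Nonidet P-40, 0.01% BSA. Enzyme 15 nM, pre-exposed to compound 15 min; substrates then added and fluorescence change tracked over 30 min.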
CCT chaperon mod = High-Throughput Screening for Modulators of Cytosolic Chaperonin Activity. purified chaperonin ATPase assay, HTRF ADP detection, 30 min. activity change, % (concentration not given with the values), hits read low. hit rate 0.3% among 360,000. AID 651819, 2012; in the data active = activity change below about -30%
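ATPase activity: ADP formed was measured by HTRF Transcreener (665/615 nm ratio) after 30 min at 37 deg C with 10 uM ATP. Compounds screened at one 76 uM concentration against 40 or 20 nM TRiC in Tris pH 7.4/KCl/MgCl2/DTT buffer.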
PLK1 PBD inh = qHTS for Inhibitors of PLK1-PDB (polo-like kinase 1 - polo-box domain): Primary Screen. AID 720504, 2013. Plk1 PBD binding of FITC phosphopeptide, fluorescence polarization. hit rate 2.8% among 360,000. Potency, µM, usual class: inhibitors. Serine/threonine-protein kinase PLK1 (Homo sapiens), P53350; note: series mostly up to about 57 µM; nearly all actives have a fitted effect of over 65% in size
Target sequence (P53350 whole entry, looked up, the tested form may be a part): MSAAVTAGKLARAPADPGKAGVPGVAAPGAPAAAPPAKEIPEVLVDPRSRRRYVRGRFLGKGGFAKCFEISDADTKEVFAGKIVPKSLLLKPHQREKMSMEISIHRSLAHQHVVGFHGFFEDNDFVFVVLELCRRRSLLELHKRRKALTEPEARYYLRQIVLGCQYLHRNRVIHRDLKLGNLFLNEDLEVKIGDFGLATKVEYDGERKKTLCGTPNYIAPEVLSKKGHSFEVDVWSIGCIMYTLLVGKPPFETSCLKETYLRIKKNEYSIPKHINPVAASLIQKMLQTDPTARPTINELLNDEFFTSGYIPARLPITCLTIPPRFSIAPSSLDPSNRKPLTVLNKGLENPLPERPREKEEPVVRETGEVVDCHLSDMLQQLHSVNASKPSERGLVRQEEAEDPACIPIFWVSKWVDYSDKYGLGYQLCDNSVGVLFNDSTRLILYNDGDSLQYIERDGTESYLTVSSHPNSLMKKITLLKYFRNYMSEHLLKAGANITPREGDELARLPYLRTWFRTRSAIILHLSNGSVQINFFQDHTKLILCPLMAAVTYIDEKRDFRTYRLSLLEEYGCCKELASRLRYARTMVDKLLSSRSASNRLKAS
Numbers stand for hits; 0 = inactive; ? = inconclusive; - = not tested or not shown; ! = a repeat was not active; [ ] = another dose, or the depositor's remark. The list is not random: actives were taken first. Their share in the collection is about 10%. Unless noted, calls come from the whole dose curve; as a rule, active = well fitted curve in the direction sought with a large enough effect; inconclusive = small, poorly fitted or top-dose-only effect, or another doubt; inactive = no such curve, though single readings can be large; an effect the other way counts as inactive or inconclusive.

SMILES | G9a inh | Mm-Cpn inhibitor | VDR inhibitor | Sfp inh | CCT chaperon mod | PLK1 PBD inh
C/C=C/c1ccc(OCCN2CCc3ccccc3C2)c(OC)c1 | 45µM | 0 | 0 | 0 | 0 | 0
CCc1nnc(NC(=O)CSc2nc3ccccc3s2)s1 | ? | 0 | 0 | 0 | 0 | ?
O=C(O/N=C\c1ccc(N2CCCCC2)c([N+](=O)[O-])c1)c1cccc(C(F)(F)F)c1 | 5µM | 0 | 0 | 0 | 0 | 0
Nc1nc(SCC(=O)Nc2ccc(Br)cc2Br)n[nH]1 | - | 0 | 0 | - | 0 | 0
Cn1c(=O)[nH]c(=O)c2c1[nH]c(=S)n2CCCc1ccccc1 | - | 0 | 39.8µM | 14.1µM | 0 | 29.9µM
O=C(/C=C/c1cccs1)Nc1sc2c(c1C(=O)O)CCCC2 | 50.1µM | 0 | 0 | 0 | 0 | 0
CN(CCOC(=O)c1cccc(Br)c1)C(C)(C)C | ? | 0 | 0 | 0 | 0 | 0
CCOc1ccc(-c2nnc(SCC(=O)Nc3cc(F)ccc3F)o2)cc1 | 0 | - | 0 | - | - | -
Cc1c(C(=O)OCC(=O)Nc2c(C)n(C)n(-c3ccccc3)c2=O)cccc1[N+](=O)[O-] | 0 | 0 | 0 | 0 | 0 | 21µM
CC1=C(c2ccc(C)cc2)S(=O)(=O)NC1=NCCCN1CCN(c2ccc(F)cc2)CC1 | ? | - | 0 | - | - | -
CC(C)(C)c1ccc(CNc2cc(N3CCOCC3)ccc2[N+](=O)[O-])cc1 | 25µM | 0 | ? | 0 | 0 | 0
Cc1nn(-c2ccc(F)cc2)c(Cl)c1C(=O)NCC1CCCO1 (stereo not drawn) | 0 | 0 | 89.1µM | - | 0 | 0
CC(C)c1nnc(NC(=O)c2ccc3c(c2)OCO3)s1 | 0 | 0 | 0 | 0 | 0 | 0
CCC(CO)Nc1ncc([N+](=O)[O-])cc1C#N (stereo not drawn) | 0 | 0 | 0 | 0 | 0 | 0
COC(=O)C1=C(C)NC(=O)C1(NC(=O)c1cc(OC)c(OC)c(OC)c1)C(F)(F)F (stereo not drawn) | 0 | - | 0 | - | - | -
CN(C)N=C1c2cc(S(=O)(=O)N3CCOCC3)ccc2-c2ccc(S(=O)(=O)N3CCOCC3)cc21 | 20µM | 0 | 0 | 0 | 0 | 0
COc1cc(C2C(C(=O)Nc3ccc(C)cc3C)=C(C)Nc3nc4ccccc4n32)cc(OC)c1OC (stereo not drawn) | ? | - | 0 | - | - | -
O=S(=O)(c1cc(Cl)ccc1Cl)N1CCN2CCCC2C1 (stereo not drawn) | 0 | 0 | 0 | 0 | 0 | 0
CC1=NN(C(N)=S)C(=O)C1N=Nc1ccc(Br)cc1 (stereo not drawn) | - | 0 | 0 | 0 | 0 | 0
CC(C)[C@H](NC(=O)[C@H](CCC(N)=O)NC(=O)CNC(=O)[C@@H]1CCCN1C(=O)[C@H](Cc1ccc(O)cc1)NC(=O)CN)C(=O)O | - | - | 0 | 0 | - | -
COc1ccc(Cn2c(SCC(=O)N3CCN(c4ccc(F)cc4)CC3)nc3ccccc32)cc1 | 0 | - | 0 | - | - | -
Cc1cc(C)c(OCC(=O)N(Cc2cccc(F)c2)Cc2ccco2)c(C)c1 | 0 | - | 0 | - | - | -
O=C(CCCCCn1c(=O)[nH]c2ccccc2c1=O)N1CCN(c2ccc(Cl)cc2)CC1 | 0 | - | 0 | - | - | -
COCC(C)NC(=O)Cn1c(SCc2ccccc2)nc2ccccc21 (stereo not drawn) | 45µM | 0 | 0 | 0 | 0 | 0
CCC(=O)Nc1sc2c(c1C(=O)Nc1ccccc1C)CCC(C)C2 (stereo not drawn) | ? | - | 0 | - | - | -
SMILES | G9a inh | Mm-Cpn inhibitor | VDR inhibitor | Sfp inh | CCT chaperon mod | PLK1 PBD inh
CCN(CC)CCCC(C)n1c(-c2ccccc2)nc2c(N3CCOCC3)nc(C)nc21 (stereo not drawn) | - | - | - | 0 | - | -
CCN(CC)C(=O)CSc1nc2cc3c(cc2c(=O)n1Cc1ccco1)OCO3 | 0 | 0 | 0 | 0 | -34 | 0
CCC(=O)N(CCC(c1ccccc1)c1ccco1)Cc1cccs1 (stereo not drawn) | 0[0.501 µM] | 0 | ? | 50.1µM | 0 | 0
Cc1ccc(S(=O)(=O)Nc2cc(C)c(O)cc2C)cc1 | 50µM | 0 | 0 | 0 | 0 | 0
O=C(NC1CC1)c1cc(-c2ccco2)nc2ccccc12 | 10µM | 0 | 0 | 44.7µM | 0 | 21.2µM
CCc1ccc(CNc2ccc3c(c2)ncn3C)cc1 | 3.16µM | 0 | 0 | 0 | 0 | 0
NC1=NC(S)C2N=CN=C2N1 (stereo not drawn) | 25µM | - | ? | 56µM | - | -
Cc1ccc(Sc2cnc3ccccc3n2)cc1 | 0 | 0 | 0 | 0 | 0 | 0
N#Cc1cnc2c(-c3ccccc3)c(-c3ccccc3)nn2c1N | 0[12.7 µM] | 0 | ? | 0 | 0 | 19µM
COc1ccccc1C(=O)NC(=S)N1CCc2ccccc21 | 45µM | 0 | 0 | 0 | 0 | 0
CCOc1ccc(C2=CSC3=NCCN23)cc1[N+](=O)[O-] | ? | 0 | 0 | 0 | 0 | 0
COc1ccc(C(CC(=O)O)NC(=O)COc2cc(C)ccc2C)cc1OC (stereo not drawn) | 32µM | 0 | 0 | ? | 0 | 0
CC(C)(C)c1ccc(OCCNCc2ccccc2)cc1 | 45µM | 0 | 0 | 0 | 0 | 0
Cc1ccc(C2CC2c2n[nH]c(=S)n2-c2ccc(C)cc2)cc1 (stereo not drawn) | 0.631µM | 0 | 0 | 0 | 0 | 0
COC(=O)c1nc(N)sc1-c1ccc(Cl)cc1 | 44.7µM | 0 | 0 | 0 | 0 | 0
CC(C)N1C(=O)S/C(=C/c2ccc(Sc3nc4ccccc4[nH]3)o2)C1=O | 71µM | 0 | 0 | 0 | 0 | 0
Cc1ccc2cc(CN(CC3CCCO3)C(=S)NCc3ccco3)c(=O)[nH]c2c1C (stereo not drawn) | 45µM | 0 | 0 | 32µM | 0 | 15µM
O=C(C1=C(O)C(=O)N(CC2CCCO2)C1c1ccccc1Cl)c1ccco1 (stereo not drawn) | ? | 0 | 0 | 0 | 0 | 0
O=S(=O)(/C=C/C=C/S(=O)(=O)c1ccccc1)c1ccccc1 | - | - | ? | - | 0 | 2.67µM

Source: PubChem
